The values below come from PubChem BioAssay AID720504 (National Center for Advancing Translational Sciences (NCATS), 2013).

Screen size: about 360,000 compounds; about 10,000 (2.8%) were called active. Not shown: some 4% with an inconclusive outcome. This is one part of a sample in which actives are shown more often than they occur. Unmarked numbers belong to inactive results. Calls follow the shape of the dose curve; as a rule, active = well fitted inhibition curve with a large enough effect; inconclusive = small, poorly fitted or top-dose-only effect; inactive = flat fitted curve, though single readings scatter.
% is scaled to controls: 0 for no effect and ±100 for the full control effect; potency is read from the fitted curve at half-maximal effect.

Chain of Serine/threonine-protein kinase PLK1 (Homo sapiens) (P53350 whole entry, looked up, the tested form may be a part): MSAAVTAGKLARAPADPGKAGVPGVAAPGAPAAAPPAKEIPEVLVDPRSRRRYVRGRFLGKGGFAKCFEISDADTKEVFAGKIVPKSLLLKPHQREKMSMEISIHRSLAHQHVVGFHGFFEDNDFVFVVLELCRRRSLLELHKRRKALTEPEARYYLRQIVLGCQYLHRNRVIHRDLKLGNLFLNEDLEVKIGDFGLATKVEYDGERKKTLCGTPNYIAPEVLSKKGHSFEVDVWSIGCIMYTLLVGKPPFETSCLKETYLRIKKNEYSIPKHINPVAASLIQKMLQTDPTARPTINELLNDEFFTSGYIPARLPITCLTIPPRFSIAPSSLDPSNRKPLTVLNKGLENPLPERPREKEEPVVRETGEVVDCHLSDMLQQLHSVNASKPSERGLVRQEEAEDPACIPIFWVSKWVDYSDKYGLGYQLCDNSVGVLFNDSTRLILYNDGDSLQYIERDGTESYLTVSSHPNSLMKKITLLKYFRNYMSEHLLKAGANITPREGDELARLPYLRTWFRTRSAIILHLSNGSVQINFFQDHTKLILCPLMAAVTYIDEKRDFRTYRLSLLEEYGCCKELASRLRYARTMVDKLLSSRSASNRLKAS

The test concerns the target Serine/threonine-protein kinase PLK1 (Homo sapiens) (UniProt P53350). The test can be described thus: qHTS for Inhibitors of PLK1-PDB (polo-like kinase 1 - polo-box domain): Primary Screen. Also: nearly all actives have a fitted effect of over 65% in size. As to max response, negative = inhibition: series mostly up to about 57 µM. To be noted: Plk1 PBD binding of FITC phosphopeptide, fluorescence polarization.
Turning to `CCOC(=O)CNc1nc(Cl)nc(Nc2ccc(OC)cc2OC)n1`, the max response, negative = inhibition was 0.534%.

As to `Cc1csc(NC(=O)Nc2ccccc2[N+](=O)[O-])n1`, the max response, negative = inhibition was 3.11%. The same measure, in the same setting: under `COc1cc(/C=C(\C#N)C(=O)Nc2ccc3ccccc3c2)c([N+](=O)[O-])cc1OC` stands -1.73%; under `CCc1oc(-c2ccc(OC)cc2)c(C(=O)OCCCCCO)c1C(C)OCCO` (configuration not stated), -3.22%. For the molecule `CCOC(=O)N1CCN(CC(=O)c2c(C)[nH]c3ccccc23)CC1`, the Potency was 3.77 µM (active). As for `CCCS(=O)(=O)C(=C1Nc2ccccc2N1)S(=O)(=O)CCC`, the max response, negative = inhibition is -1.93%. Consider `CCCCCNC(=O)C(c1ccc(OC)cc1)n1c(=O)c(-c2ccccc2)nc2ccccc21` (configuration not stated), for which the max response, negative = inhibition was -10.5%.

For the molecule `CC(=O)NC(c1ccccc1)c1nc(-c2ccccc2C)cs1` (configuration not stated), the max response, negative = inhibition was -5.3%.

For the molecule `COc1ccc(COC[C@H](CC(C)C)N2CCN(C(=O)c3cccc(C(F)(F)F)c3)CCC2=O)cc1`, the max response, negative = inhibition was -20.7%. Turning to `CC1=CC(=C(C#N)c2nc3ccccc3s2)C=C(C)N1c1ccc(F)cc1F`, the Potency was 21.2 µM (active).

With `CC1(C)Cc2c(sc(NC(=O)C(=O)N3CCOCC3)c2C#N)CO1`, the Potency is 9.47 µM (active).

With `C=CCNC(=S)N1CCc2[nH]c3ccccc3c2C1`, the max response, negative = inhibition is -8.32%. `COc1ccc(N2CCN(C(=O)c3cccs3)CC2)cc1`: the max response, negative = inhibition was 0.204%. For `O=C(NCCCCO)C(F)(F)C(F)(F)C(F)(F)C(=O)NCCCCO`, the Potency is 18.9 µM (active).

With `C=CCn1c2c(c3ccccc31)CCC2`, the max response, negative = inhibition is -9.68%.

Take `O=C(C1CCN(S(=O)(=O)c2cnc[nH]2)CC1)N1CCN(Cc2ccc3c(c2)OCO3)CC1`: the Potency was 2.99 µM (active). On to `N#Cc1ccccc1-n1c(N)c(C(=O)N2CCCC2)sc1=S`, for which the Potency was 4.23 µM (active). Turning to `O=C(COC(=O)c1ccccc1)Nc1cccc(S(=O)(=O)N2CCOCC2)c1`, the max response, negative = inhibition is 10.6%. `CC1(C)OC(=O)C2=C(C[C@@H](C3CC3)O[C@H]2CCc2cccc(Cl)c2)O1`: the max response, negative = inhibition was 4.74%. With `CC(=O)C[C@@H]1OC[C@H](CO)N1S(=O)(=O)c1ccc(C)cc1`, the max response, negative = inhibition is -6.97%. As to `COc1cc(OC)c(C(=O)N2CCCC2)cc1OC`, the max response, negative = inhibition was -4.54%. For the molecule `Cc1cc(C)nc(NS(=O)(=O)c2ccc(N/C=C\C(=O)c3cccs3)cc2)n1`, the Potency is 26.7 µM (active). Regarding `COc1ccc(OCc2n[nH]c(=S)n2N)cc1`, the Potency was 3.77 µM (active).

On to `Cc1cc([N+](=O)[O-])c(N2CCC[C@@H]2C(=O)O)c([N+](=O)[O-])c1`, for which the max response, negative = inhibition was -4.11%. Turning to `CCOC(=O)[C@]12CCCC=C1N(CCC1=CCCCC1)C(=O)[C@H](CC(=O)NCCCOC)C2`, the max response, negative = inhibition is 2.46%. Consider `COc1ccc(CN2C[C@H]3CON(C)[C@H]3C[C@H]2c2ccc(-c3cccc(F)c3)cc2)cc1`, for which the max response, negative = inhibition is 5.3%. Same read-out and setting: in the case of `CN1CCn2cnc(C(=O)NCC(=O)OC(C)(C)C)c2C1=O` it was -1.56%. For `CS(=O)(=O)N1CCCCC1c1cc(C(=O)NCc2ccccc2)no1` (configuration not stated), the max response, negative = inhibition is -4.51%. For the molecule `O=S1(=O)CCN(C2CCCCCCCCCCC2)CC1`, the max response, negative = inhibition was -0.289%. In the case of `CC(=O)c1ccc(N2Cc3ccccc3C2)cc1`, the max response, negative = inhibition is -10.7%. As to `OC[C@@H]1CN(Cc2ccc(-c3ccccc3)cc2)C[C@H](n2cnc3c(NC4CCCC4)ncnc32)O1`, the max response, negative = inhibition was 4%. For `OCCNc1nc(Nc2ccc(Cl)c(Cl)c2)nc2ccccc12`, the max response, negative = inhibition is -0.568%. For `O=C1NC[C@H](CCCCN2CCN(CCc3ccccc3)C(=O)C2=O)N(CC2CCCCC2)C1=O`, the max response, negative = inhibition was -4.62%.

Turning to `O=C(/C=C/c1cc2c(cc1Br)OCO2)NCc1ccc(Cl)cc1`, the max response, negative = inhibition is -5.95%. Still for that read-out and setting: under `O=[N+]([O-])c1ccc(CN2CC(N3CCC(c4ccccc4)CC3)CS2(=O)=O)cc1` (configuration not stated) stands -13.3%; under `COc1cc(C(O)c2nc(-c3cccc(C(=O)O)c3)cs2)ccc1F` (configuration not stated), 2.95%.

With `Cc1ccc(C(=O)NCCc2nnc(SCC(=O)Nc3cccc(C(=O)O)c3)n2C)cc1`, the max response, negative = inhibition was 1.64%. Still for that read-out and setting: under `COC(=O)c1c(C)c(C)nc(N)c1C#N` stands -3.28%; under `CCn1c(Cc2ccccc2)nnc1SCc1nc2ccccc2c(=O)[nH]1`, -5.5%. On to `CCOC(=O)C1CCCN(C(=O)c2ccc(N(C)C)cc2)CC1` (configuration not stated), for which the max response, negative = inhibition is -4.5%. On the same count and under the same terms, in the case of `Cc1ccc(CNC(=O)c2cccnc2Cl)cc1` it was -17.3%. `O=C(C[C@H]1C[C@H]2c3cc(NS(=O)(=O)c4ccc(F)cc4)ccc3O[C@H]2[C@H](CO)O1)NCc1cc(F)ccc1F`: the max response, negative = inhibition was -5.98%.

Take `C#CCOc1ccc(/C=C2/C(=O)ON=C2C)cc1OCC`: the Potency was 2.12 µM (active).

On to `COc1ccc(Br)c(Cn2c(C)c(C(=O)NCc3cccs3)sc2=O)c1`, for which the max response, negative = inhibition was 8.23%. On the same count and under the same terms, in the case of `CN1OC[C@@H]2CN(C(=O)c3ccc(-c4ccccc4)cc3)[C@H](c3ccc(-c4cccc(F)c4)cc3)C[C@@H]21` it was -8.48%. With `O=C(NNS(=O)(=O)Cc1ccccc1)c1ccc([N+](=O)[O-])cc1`, the max response, negative = inhibition is -14.2%. With `CN(C)c1nc(=Nc2cccc(Cl)c2)ss1`, the Potency is 6.7 µM (active). For the molecule `COc1cc(C(=S)N2CCOCC2)cc(OC)c1OC(=O)c1ccc([N+](=O)[O-])cc1[N+](=O)[O-]`, the max response, negative = inhibition is -24.3%. With `O=C(COC(=O)c1cncc(Br)c1)Nc1ccc(S(=O)(=O)N2CCOCC2)cc1`, the max response, negative = inhibition was -5.27%.

As for `CCOc1ccc(Cl)cc1-c1cc(C(=O)NCc2cccs2)[nH]n1`, the max response, negative = inhibition is -0.638%. For the molecule `CCCn1c(SCC(=O)c2ccc3c(c2)OCCO3)nnc1C(C)C`, the Potency was 2.99 µM (active). Regarding `Cc1cnc(NC(=O)CSc2nnc(-c3ccc(Cl)cc3Cl)n2N)s1`, the Potency is 23.8 µM (active). Consider `Cc1noc(C)c1S(=O)(=O)N(C)C[C@H]1OCCCC[C@@H](C)Oc2ccc(NC(=O)CCCN(C)C)cc2C(=O)N([C@H](C)CO)C[C@@H]1C`, for which the max response, negative = inhibition was -12.6%. Same read-out and setting: in the case of `COc1ccc(NC(=O)Cn2c(-c3ccc(OC)cc3)cn(-c3ccc(C)cc3)c2=O)cc1` it was -2.89%. Consider `O=C(NCCN1CCOCC1)/C(=C/c1ccc(F)cc1)NC(=O)c1ccccc1`, for which the max response, negative = inhibition was -12.8%. The same measure, in the same setting: in the case of `CCOC(=O)[C@]12CCCC=C1N(Cc1ccc3c(c1)OCO3)C(=O)[C@H](CC(=O)N1CCN(C(=O)c3ccco3)CC1)C2` it was -17.4%. Same read-out and setting: under `COc1ccc(/C=C(\C#N)C(=O)OCC(=O)N(C)C2CCS(=O)(=O)C2)cc1` (configuration not stated) stands -10.5%. Same read-out and setting: under `Cn1cc(C2OC(=O)c3ccccc32)c2ccccc21` (configuration not stated) stands -13.8%. Turning to `COc1ccccc1Cc1c(-c2ccc(Cl)cc2)nc2ccc(Cl)cn12`, the max response, negative = inhibition was -19.7%. The same measure, in the same setting: under `COc1ccc(CN2CCC(C)(Oc3cccc(F)c3)C2)c2ccccc12` (configuration not stated) stands -19.3%; under `Cc1ccccc1C(=O)Nc1ccccc1Sc1ccccc1`, 2.65%. For `O=C(NC1CCN(C(=S)NCc2ccco2)CC1)c1ccc(F)cc1`, the Potency is 23.8 µM (active). As for `COc1ccc(-c2nc3ccc(Br)cn3c2Cc2ccc(C)cc2)cc1OC`, the max response, negative = inhibition is -11%. `CCOC1=C2CN(S(=O)(=O)c3ccc(C)cc3)[C@H](c3cccs3)C[C@H]2[C@H]2C(=O)N(c3ccccc3)C(=O)[C@H]2C1`: the max response, negative = inhibition is -0.0091%. As to `CCc1ccccc1OCC(=O)Nc1ccc2c(c1)OCCO2`, the max response, negative = inhibition was -10.4%. As for `Cn1ncc([N+](=O)[O-])c1C(=O)Nc1cc(Cl)ccc1Cl`, the max response, negative = inhibition is -6.39%.

On to `COC(=O)C1=CN(c2c(C)cc(C)cc2C)C(N)=C(C#N)C1c1cccc(F)c1` (configuration not stated), for which the max response, negative = inhibition is 0.842%. In the case of `CN(Cc1ccccc1)C(=O)CCNC(=O)Cn1cnc2ccccc2c1=O`, the max response, negative = inhibition is -6.79%. Regarding `Cc1ccc(C(=O)NCC(=O)NCc2cc(=O)n(C)c(=O)n2C)cc1`, the Potency is 26.7 µM (active). As to `CN1C(=O)C(CC(=O)Nc2ccccc2)S/C1=N/c1nccs1` (configuration not stated), the Potency is 26.7 µM (active). With `CCCCN(CC)CCCNC(=O)CS(=O)(=O)Cc1nc(-c2cccc(OC)c2)oc1C`, the max response, negative = inhibition is 0.434%. On the same count and under the same terms, in the case of `CN1CCN(C(=O)c2ccc(-c3cc4nc(NCc5cccnc5)n(C)c(=O)c4s3)cc2)CC1` it was -24.5%. Take `COC(=O)C1=C(C)N(C)C(=S)NC1c1ccccc1` (configuration not stated): the max response, negative = inhibition is -7.92%. Still for that read-out and setting: in the case of `C[C@H]1CN([C@@H](C)CO)C(=O)c2cc(Br)cnc2O[C@H]1CN(C)S(=O)(=O)c1cccs1` it was -9.15%; in that of `CC(C)[C@@H](NC(=O)OC(C)(C)C)C(=O)NCC1CCC(C(=O)N[C@@H](Cc2ccccc2)C(=O)O)CC1` (some centres not stated), 3.75%; in that of `COC(=O)c1ccc2c(c1)S(=O)(=O)NC2C` (configuration not stated), -7.33%. In the case of `COc1ccc(-c2csc(C(O)c3cccc(Cl)c3)n2)cn1` (configuration not stated), the max response, negative = inhibition was -6.07%. `COC(=O)c1sccc1NC(=O)c1ccc(Cl)cc1`: the max response, negative = inhibition is -7.12%.

As to `Cc1ccc(Sc2ccc(NC(=O)c3ccc(F)cc3)cc2C#N)cc1`, the max response, negative = inhibition is -2.21%.

Consider `CCCNC(=O)C1(C)CCN1C(=O)C1(c2ccccc2)CC1` (configuration not stated), for which the max response, negative = inhibition is -4.48%. Consider `COc1cc(C=C(OC(C)=O)c2ccc3c(c2)OCO3)cc(OC)c1OC`, for which the max response, negative = inhibition is -7.84%. On to `CCOP(=O)(OCC)C(Cc1ccccc1)N=C(c1ccccc1)c1ccccc1` (configuration not stated), for which the max response, negative = inhibition is -2.76%. On the same count and under the same terms, under `CCN(CC)c1ncnc2c1ncn2[C@H]1CN(Cc2cccs2)C[C@@H](CO)O1` stands 2.82%.

Regarding `CCOC(=O)CSc1nc(C)c(Oc2ccc(Cl)cc2Cl)c(=O)[nH]1`, the max response, negative = inhibition is -19.2%. Consider `COc1ccc(CNC(=O)C(C)n2nc(C)c3c(C)n(-c4ccccc4)nc3c2=O)c(OC)c1` (configuration not stated), for which the Potency is 26.7 µM (active). Take `CC(C)Oc1ccc(Cc2n[nH]c(=S)n2Cc2ccccc2)cc1Cl`: the Potency is 16.8 µM (active). With `CC(=O)NN=C(C)c1ccc(NC(=O)C2CC2)cc1`, the max response, negative = inhibition was -11.2%.
